Assay results as given in PubChem BioAssay AID1159580 (chemical genetic matrix, 2015).
Several values for one entry are separate records, joined by “and”; a condition that tells them apart may be missing. Equal entries are not always repeated. Among all 5,500 compounds or so, about 2,000 (36%) were called active. Not shown: some 18% with an inconclusive outcome. Rule as the data show it: active = normalized growth mostly below about 0.91 (no sharp cut-off); inconclusive = no clear call, values can overlap the other calls; inactive = mostly above about 0.92. Some of the results follow.

Experiment: chemical genetic growth profiling, strain panel (AID 1159580);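 also: tested at 20 µM; growth read once vehicle control cultures reached saturation at 30 °C; 1 = growth at the plate median or of vehicle wells; lower values mean less growth of the strain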
Conditions: S. cerevisiae deletion strains, growth OD
[1] = locus YAL013W, strain DEP1, hits give low values
[2] = locus YMR307W, strain GAS1, hits give low values

Measured: normalized growth

CN1CCCCC1c1ccc(-c2cccnc2)nc1 (stereo not given)
inactive: [1] 1.01 | locus YAL021C, strain ccr4, hits give low values 0.987 | locus YAL026C, strain drs2, hits give low values 0.965 | locus YAL030W, strain snc1, hits give low values 0.984 | locus YBL061C, strain skt5, hits give low values 0.975 | locus YBR009C, strain hhf1, hits give low values 0.938 | locus YBR021W, strain FUR4, hits give low values 1.1 | locus YBR023C, strain chs3, hits give low values 0.99 | locus YBR171W, strain sec66, hits give low values 0.971 | locus YBR229C, strain ROT2, hits give low values 1.02 | locus YBR231C, strain swc5, hits give low values 0.982 | locus YBR279W, strain paf1, hits give low values 0.984 | locus YCL011C, strain gbp2, hits give low values 0.964 | locus YCL016C, strain dcc1, hits give low values 0.997 | locus YCL029C, strain bik1, hits give low values 0.97 | locus YCL061C, strain MRC1, hits give low values 0.98 | locus YCL069W, strain vba3, hits give low values 0.979 | locus YCR088W, strain abp1, hits give low values 0.994 | locus YDL005C, strain med2, hits give low values 0.964 | locus YDL035C, strain GPR1, hits give low values 1.01 | locus YDL040C, strain nat1, hits give low values 0.983 | locus YDL074C, strain BRE1, hits give low values 1.01 | locus YDL101C, strain DUN1, hits give low values 1.02 | locus YDL134C, strain PPH21, hits give low values 1.1 | locus YDL185W, strain tfp1, hits give low values 0.959 | locus YDL192W, strain arf1, hits give low values 0.983 | locus YDR001C, strain nth1, hits give low values 0.962 | locus YDR069C, strain doa4, hits give low values 0.962 | locus YDR101C, strain arx1, hits give low values 0.999 | locus YDR137W, strain rgp1, hits give low values 0.975 | locus YDR150W, strain NUM1, hits give low values 1.01 | locus YDR159W, strain sac3, hits give low values 0.927 | locus YDR162C, strain NBP2, hits give low values 1.07 | locus YDR195W, strain ref2 0.929 | locus YDR297W, strain sur2, hits give low values 0.967 | locus YDR318W, strain mcm21, hits give low values 1 | locus YDR334W, strain swr1, hits give low values 0.971 | locus YDR335W, strain msn5, hits give low values 0.99 | locus YDR388W, hits give low values 0.997 | locus YDR392W, strain spt3, hits give low values 0.874 | locus YDR502C, strain sam2, hits give low values 1.01 | locus YEL003W, strain gim4, hits give low values 0.979 | locus YEL037C, strain rad23, hits give low values 0.985 | locus YEL061C, strain CIN8 (second series), hits give low values 0.97 | locus YEL061C, strain CIN8, hits give low values 1.01 | locus YER015W, strain faa2, hits give low values 0.965 | locus YER016W, strain bim1, hits give low values 0.994 | locus YER110C, hits give low values 1 | locus YER111C, strain swi4, hits give low values 0.974 | locus YER155C, strain BEM2 (second series), hits give low values 0.971 | locus YER155C, strain BEM2, hits give low values 1.01 | locus YER167W, strain BCK2, hits give low values 1.03 | locus YFR010W, strain ubp6, hits give low values 0.969 | locus YGL078C, strain dbp3, hits give low values 0.996 | locus YGL086W, strain mad1, hits give low values 1.03 | locus YGL167C, strain pmr1, hits give low values 0.956 | locus YGL173C, strain kem1, hits give low values 0.973 | locus YGL227W, strain vid30, hits give low values 0.97 | locus YGL240W, strain doc1, hits give low values 0.965 | locus YGL248W, strain PDE1, hits give low values 1.01 | locus YGL253W, strain hxk2, hits give low values 0.992 | locus YGR135W, strain pre9, hits give low values 0.981 | locus YGR229C, strain SMI1, hits give low values 1.08 | locus YGR252W, strain gcn5, hits give low values 1.05 | locus YHR013C, strain ard1, hits give low values 0.929 | locus YHR027C, strain rpn1, hits give low values 0.984 | locus YHR030C, strain SLT2, hits give low values 0.995 and 1 | locus YHR079C, strain IRE1 (second series), hits give low values 0.998 | locus YHR079C, strain IRE1, hits give low values 0.988 | locus YHR094C, strain hxt1, hits give low values 1.02 | locus YHR129C, strain ARP1, hits give low values 1.02 | locus YHR142W, strain chs7, hits give low values 1 | locus YHR200W, strain rpn10, hits give low values 0.984 | locus YIL066C, strain RNR3, hits give low values 1.05 | locus YIL073C, strain SPO22, hits give low values 1.02 | locus YIL125W, strain kgd1, hits give low values 0.998 | locus YIR030C, strain dcg1, hits give low values 0.995 | locus YJL092W, strain hpr5, hits give low values 0.985 | locus YJL095W, strain BCK1 (second series), hits give low values 0.998 | locus YJL095W, strain BCK1, hits give low values 1.07 and 1.03 | locus YJL115W, strain asf1, hits give low values 0.991 | locus YJL129C, strain trk1, hits give low values 0.983 | locus YJL134W, strain LCB3, hits give low values 0.996 | locus YJL154C, strain vps35, hits give low values 0.994 | locus YJL164C, strain tpk1, hits give low values 1.02 | locus YJL166W, strain qcr8, hits give low values 0.983 | locus YJL168C, strain set2, hits give low values 0.996 | locus YJL187C, strain SWE1 (second series), hits give low values 1.04 | locus YJL187C, strain SWE1, hits give low values 0.979 | locus YJR043C, strain POL32, hits give low values 1.04 | locus YJR066W, strain TOR1, hits give low values 0.951 | locus YKL009W, strain mrt4, hits give low values 0.986 | locus YKL068W, hits give low values 0.997 | locus YKL085W, strain MDH1 (second series), hits give low values 1.01 | locus YKL085W, strain MDH1, hits give low values 1.01 | locus YKL160W, strain elf1, hits give low values 1.01 | locus YKL190W, strain CNB1, hits give low values 1.02 | locus YKR001C, strain vps1, hits give low values 0.996 | locus YKR026C, strain gcn3, hits give low values 0.967 | locus YKR091W, strain srl3, hits give low values 0.969 | locus YLL001W, strain dnm1, hits give low values 1 | locus YLL026W, hits give low values 1 | locus YLL041C, strain sdh2, hits give low values 0.991 | locus YLR027C, strain aat2, hits give low values 0.979 | locus YLR039C, strain RIC1, hits give low values 1.07 | locus YLR058C, strain SHM2, hits give low values 1.02 | locus YLR102C, strain apc9, hits give low values 0.999 | locus YLR113W, strain HOG1, hits give low values 1.03 | locus YLR221C, strain rsa3, hits give low values 0.994 | locus YLR258W, strain gsy2, hits give low values 0.985 | locus YLR262C, strain YPT6 (second series), hits give low values 1.01 | locus YLR262C, strain YPT6, hits give low values 1.04 | locus YLR268W, strain sec22, hits give low values 1.01 | locus YLR320W, strain mms22, hits give low values 0.993 | locus YLR330W, strain CHS5, hits give low values 1.01 | locus YLR342W, strain FKS1 (second series), hits give low values 1.06 | locus YLR342W, strain FKS1, hits give low values 0.971 | locus YLR357W, strain rsc2, hits give low values 0.968 | locus YLR370C, strain arc18, hits give low values 0.966 | locus YLR371W, strain rom2, hits give low values 0.971 | locus YLR384C, strain iki3, hits give low values 0.993 | locus YLR418C, strain cdc73, hits give low values 1.05 | locus YML016C, strain PPZ1, hits give low values 1.01 | locus YML032C, strain rad52, hits give low values 0.997 | locus YML120C, strain ndi1, hits give low values 0.984 | locus YML124C, strain tub3, hits give low values 0.998 | locus YMR058W, strain fet3, hits give low values 0.97 | locus YMR078C, strain ctf18, hits give low values 0.999 | locus YMR125W, strain sto1, hits give low values 0.942 | locus YMR129W, hits give low values 0.974 | locus YMR205C, strain PFK2, hits give low values 0.934 | locus YMR223W, strain ubp8, hits give low values 0.987 | locus YMR231W, strain pep5, hits give low values 0.967 | [2] 1.19 | locus YNL067W, strain RPL9B, hits give low values 1.05 | locus YNL071W, strain lat1, hits give low values 0.993 | locus YNL183C, strain NPR1, hits give low values 0.979 | locus YNL209W, strain ssb2, hits give low values 0.966 | locus YNL233W, strain BNI4, hits give low values 1.07 | locus YNL248C, strain rpa49, hits give low values 1.02 | locus YNL250W, strain rad50, hits give low values 0.988 | locus YNL271C, strain bni1, hits give low values 0.988 | locus YNL298W, strain CLA4, hits give low values 1 | locus YNL307C, strain MCK1, hits give low values 1 | locus YNL322C, strain KRE1 (second series), hits give low values 0.971 | locus YNR049C, strain mso1, hits give low values 0.986 | locus YNR052C, strain pop2, hits give low values 0.993 | locus YOL006C, strain TOP1, hits give low values 1.11 | locus YOL012C, strain htz1 1.24 | locus YOL147C, strain pex11, hits give low values 1.01 | locus YOR001W, strain rrp6, hits give low values 1.02 | locus YOR061W, strain CKA2, hits give low values 1.01 | locus YOR069W, strain VPS5, hits give low values 1 | locus YOR070C, strain gyp1, hits give low values 0.997 | locus YOR080W, strain dia2, hits give low values 0.966 | locus YOR083W, strain WHI5, hits give low values 1.01 | locus YOR106W, strain vam3, hits give low values 1 | locus YOR136W, strain idh2, hits give low values 0.995 | locus YOR144C, strain elg1, hits give low values 1.01 | locus YOR184W, strain ser1, hits give low values 1.02 | locus YOR231W, strain MKK1, hits give low values 0.992 | locus YOR265W, strain rbl2, hits give low values 1.01 | locus YOR270C, strain vph1, hits give low values 0.974 | locus YOR290C, strain snf2, hits give low values 0.923 | locus YOR316C, strain cot1, hits give low values 0.99 | locus YPL051W, strain arl3, hits give low values 1.01 | locus YPL078C, strain atp4, hits give low values 0.999 | locus YPL106C, strain sse1, hits give low values 0.934 | locus YPL240C, strain hsp82, hits give low values 0.981 | locus YPL256C, strain CLN2, hits give low values 0.977 | locus YPR119W, strain clb2, hits give low values 1 | locus YPR141C, strain kar3, hits give low values 0.986 | locus YPR163C, strain tif3, hits give low values 0.998 | locus YPR167C, strain met16, hits give low values 0.999 | strain wtn01, hits give low values 0.983

COC(=O)c1c(-c2cc(OC)c(OC)c(OC)c2)c2ccnc(OCc3ncccn3)c2c(=O)n1Cc1ccnc(C)c1
inactive: [1] 1 | locus YAL040C, strain CLN3, hits give low values 0.889 | locus YCL061C, strain MRC1 (second series), hits give low values 1.01 | locus YDR363W, strain ESC2, hits give low values 1.01 | locus YER002W, strain NOP16, hits give low values 1 | locus YGR078C, strain PAC10, hits give low values 1.01 | locus YMR263W, strain SAP30, hits give low values 1.01 | [2] 1.01 | locus YNL153C, strain GIM3, hits give low values 1.01 | locus YNL175C, strain NOP13, hits give low values 1 | locus YNL197C, strain WHI3, hits give low values 0.989 | locus YNL224C, strain SQS1, hits give low values 0.993 | locus YNL322C, strain KRE1, hits give low values 1.01 | locus YOR083W, strain WHI5 (second series), hits give low values 0.999 | locus YPL055C, strain LGE1, hits give low values 1.01
